# Assay results from article PMC7862700, “An all-to-all approach to the identification of sequence-specific readers for epigenetic DNA modifications on cytosine”.
# Columns and labels:
# Test in all cases: DAPPL (digital affinity profiling via proximity ligation, sequencing); 10 mM Tris-HCl pH 7.5, 50 mM NaCl, 1 mM DTT, 4% glycerol, room temperature, 30 min; GST-TFs on glutathione beads, 16-mer random dsDNA library, 0.1% formaldehyde crosslink after washing; high values mean tight binding
# Conditions in all cases: protein: recombinant; tags: N-terminal GST; dsDNA, one strand shown
# FLI1 = molecular target: T1, FLI1 (Homo sapiens, UniProt Q01543 1-452)
# T1 sequence: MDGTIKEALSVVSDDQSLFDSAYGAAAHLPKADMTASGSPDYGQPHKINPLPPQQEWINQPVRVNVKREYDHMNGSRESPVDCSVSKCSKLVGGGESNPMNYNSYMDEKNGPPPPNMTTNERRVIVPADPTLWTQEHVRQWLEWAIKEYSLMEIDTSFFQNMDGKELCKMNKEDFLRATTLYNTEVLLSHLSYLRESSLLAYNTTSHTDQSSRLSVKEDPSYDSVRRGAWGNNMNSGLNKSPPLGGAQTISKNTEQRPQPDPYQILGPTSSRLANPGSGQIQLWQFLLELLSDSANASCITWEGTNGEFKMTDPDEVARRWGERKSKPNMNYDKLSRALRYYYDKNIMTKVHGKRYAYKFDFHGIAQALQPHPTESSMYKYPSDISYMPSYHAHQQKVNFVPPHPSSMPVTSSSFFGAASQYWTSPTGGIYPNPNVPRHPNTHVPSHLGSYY
# In short: (§1)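 Human transcription factors carrying a GST fusion were produced in yeast, bound to glutathione beads, tagged with DNA barcodes and pooled together with a tag-only sample. Each pool was held with 200 nmole of a random double-stranded 16-mer DNA library in Tris/NaCl/DTT/glycerol buffer for 30 min at room temperature, then washed, crosslinked in 0.1% formaldehyde, proximity-ligated with BsaI/T4 ligase (1 h, 37 °C), PCR-amplified and sequenced on an Illumina NextSeq500. Binding signal is the read frequency of each hexamer for a given factor divided by its frequency in the tag-only sample.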
# ELK1 = molecular target: T2, ELK1 (Homo sapiens, UniProt P19419 1-428)
# T2 sequence: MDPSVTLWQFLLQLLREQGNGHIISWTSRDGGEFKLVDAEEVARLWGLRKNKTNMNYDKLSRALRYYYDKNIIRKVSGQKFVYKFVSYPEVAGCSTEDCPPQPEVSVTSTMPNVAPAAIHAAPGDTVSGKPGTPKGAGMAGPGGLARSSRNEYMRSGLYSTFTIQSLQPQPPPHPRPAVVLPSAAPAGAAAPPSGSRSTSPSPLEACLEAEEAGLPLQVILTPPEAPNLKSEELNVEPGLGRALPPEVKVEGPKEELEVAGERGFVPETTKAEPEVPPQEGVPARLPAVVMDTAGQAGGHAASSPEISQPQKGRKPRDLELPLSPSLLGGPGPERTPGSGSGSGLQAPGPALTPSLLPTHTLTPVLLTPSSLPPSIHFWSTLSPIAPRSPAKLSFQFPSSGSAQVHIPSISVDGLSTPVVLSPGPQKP
# In short: as §1
# GABPA = molecular target: T3, GABPA (Homo sapiens, UniProt Q06546 1-454)
# T3 sequence: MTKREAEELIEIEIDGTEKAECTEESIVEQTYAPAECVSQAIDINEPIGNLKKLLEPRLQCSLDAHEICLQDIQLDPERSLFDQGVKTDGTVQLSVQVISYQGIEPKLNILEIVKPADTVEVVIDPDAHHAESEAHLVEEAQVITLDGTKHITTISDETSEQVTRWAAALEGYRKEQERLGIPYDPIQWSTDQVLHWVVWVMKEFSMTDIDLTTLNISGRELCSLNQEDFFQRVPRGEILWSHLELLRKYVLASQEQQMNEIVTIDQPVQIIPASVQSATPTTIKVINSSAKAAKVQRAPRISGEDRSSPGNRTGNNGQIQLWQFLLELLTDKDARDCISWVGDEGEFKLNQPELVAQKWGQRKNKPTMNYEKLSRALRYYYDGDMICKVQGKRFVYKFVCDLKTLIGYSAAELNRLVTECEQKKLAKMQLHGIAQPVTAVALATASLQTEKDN
# In short: as §1
# ERG = molecular target: T4, ERG (Homo sapiens, UniProt P11308 1-479)
# T4 sequence: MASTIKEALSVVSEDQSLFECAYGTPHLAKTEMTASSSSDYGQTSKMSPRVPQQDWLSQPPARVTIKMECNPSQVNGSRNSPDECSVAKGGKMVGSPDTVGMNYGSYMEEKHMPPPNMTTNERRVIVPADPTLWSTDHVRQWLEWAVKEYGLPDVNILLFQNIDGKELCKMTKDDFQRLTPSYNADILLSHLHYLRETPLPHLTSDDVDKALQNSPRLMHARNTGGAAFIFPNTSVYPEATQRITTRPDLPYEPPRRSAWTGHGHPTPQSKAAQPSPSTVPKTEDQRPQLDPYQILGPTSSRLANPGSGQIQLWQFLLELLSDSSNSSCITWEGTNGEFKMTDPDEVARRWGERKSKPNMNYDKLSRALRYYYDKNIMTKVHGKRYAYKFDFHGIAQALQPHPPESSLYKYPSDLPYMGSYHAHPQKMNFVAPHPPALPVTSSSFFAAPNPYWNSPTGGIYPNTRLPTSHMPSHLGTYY
# In short: as §1
# ELF1 = ELF1 (Homo sapiens, UniProt P32519 1-619)
# In short: as §1
# EHF = molecular target: T5, EHF (Homo sapiens, UniProt Q9NZC4 1-300)
# T5 sequence: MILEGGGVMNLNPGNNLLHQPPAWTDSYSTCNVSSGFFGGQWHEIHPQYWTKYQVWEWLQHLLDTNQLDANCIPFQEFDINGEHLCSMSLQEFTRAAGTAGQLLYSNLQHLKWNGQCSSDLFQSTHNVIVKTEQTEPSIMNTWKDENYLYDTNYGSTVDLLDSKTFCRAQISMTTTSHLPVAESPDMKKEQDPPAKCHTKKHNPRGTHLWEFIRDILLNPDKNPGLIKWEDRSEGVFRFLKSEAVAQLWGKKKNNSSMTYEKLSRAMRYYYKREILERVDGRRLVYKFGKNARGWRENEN
# In short: as §1
# SPI1 = SPI1 (Homo sapiens, UniProt P17947 1-270)
# In short: as §1
# SPIB = SPIB (Homo sapiens, UniProt Q01892 1-262)
# In short: as §1
# ELK3 = molecular target: T6, ELK3 (Homo sapiens, UniProt P41970 1-407)
# T6 sequence: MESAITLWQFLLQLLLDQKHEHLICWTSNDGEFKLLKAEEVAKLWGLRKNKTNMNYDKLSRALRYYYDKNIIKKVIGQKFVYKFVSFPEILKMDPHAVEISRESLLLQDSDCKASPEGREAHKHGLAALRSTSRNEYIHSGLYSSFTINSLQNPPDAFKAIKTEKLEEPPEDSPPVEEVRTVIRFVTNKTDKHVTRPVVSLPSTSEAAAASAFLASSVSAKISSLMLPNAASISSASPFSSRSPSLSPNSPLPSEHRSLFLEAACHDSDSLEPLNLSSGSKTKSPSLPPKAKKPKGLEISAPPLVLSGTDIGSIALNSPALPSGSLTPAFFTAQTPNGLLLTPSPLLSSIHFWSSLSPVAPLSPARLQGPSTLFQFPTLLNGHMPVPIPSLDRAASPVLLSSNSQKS
# In short: as §1
# FEV = molecular target: T7, FEV (Homo sapiens, UniProt Q99581 1-238)
# T7 sequence: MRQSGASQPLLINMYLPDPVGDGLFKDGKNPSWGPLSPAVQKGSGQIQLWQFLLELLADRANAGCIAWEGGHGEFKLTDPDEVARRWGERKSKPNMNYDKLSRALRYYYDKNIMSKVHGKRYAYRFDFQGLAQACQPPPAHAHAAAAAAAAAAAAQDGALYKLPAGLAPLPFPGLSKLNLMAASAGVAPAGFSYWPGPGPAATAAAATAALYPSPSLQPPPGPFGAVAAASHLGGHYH
# In short: as §1
# ETV5 = ETV5 (Homo sapiens, UniProt P41161 1-510)
# In short: as §1
# SPIC = molecular target: T8, SPIC (Homo sapiens, UniProt Q8N5J4 1-248)
# T8 sequence: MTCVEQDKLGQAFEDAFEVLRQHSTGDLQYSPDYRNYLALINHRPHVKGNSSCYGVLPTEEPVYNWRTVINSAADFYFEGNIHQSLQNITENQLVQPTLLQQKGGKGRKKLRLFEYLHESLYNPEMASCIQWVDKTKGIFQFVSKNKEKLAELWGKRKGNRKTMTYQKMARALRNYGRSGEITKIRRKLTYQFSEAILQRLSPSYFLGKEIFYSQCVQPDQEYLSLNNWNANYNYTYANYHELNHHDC
# In short: as §1
# ELF4 = ELF4 (Homo sapiens, UniProt Q99607 1-663)
# In short: as §1
# ETV1 = ETV1 (Homo sapiens, UniProt P50549 1-477)
# In short: as §1
# ERF = molecular target: T9, ERF (Homo sapiens, UniProt P50548 1-548)
# T9 sequence: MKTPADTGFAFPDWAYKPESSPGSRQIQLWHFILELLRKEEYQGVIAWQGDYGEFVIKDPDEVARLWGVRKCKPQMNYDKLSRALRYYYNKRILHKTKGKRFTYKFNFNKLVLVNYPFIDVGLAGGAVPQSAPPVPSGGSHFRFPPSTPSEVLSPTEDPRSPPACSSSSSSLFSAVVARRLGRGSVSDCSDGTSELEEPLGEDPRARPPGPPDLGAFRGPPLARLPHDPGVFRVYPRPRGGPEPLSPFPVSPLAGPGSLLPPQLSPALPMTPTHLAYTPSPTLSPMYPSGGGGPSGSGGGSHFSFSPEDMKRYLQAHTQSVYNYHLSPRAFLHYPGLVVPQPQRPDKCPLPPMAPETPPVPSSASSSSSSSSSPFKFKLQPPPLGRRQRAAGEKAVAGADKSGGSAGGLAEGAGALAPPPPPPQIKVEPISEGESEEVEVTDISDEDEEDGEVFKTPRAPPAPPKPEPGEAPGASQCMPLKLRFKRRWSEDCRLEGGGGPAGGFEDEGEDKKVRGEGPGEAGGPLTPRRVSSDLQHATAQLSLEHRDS
# In short: as §1
# ETS2 = molecular target: T10, ETS2 (Homo sapiens, UniProt P15036 1-469)
# T10 sequence: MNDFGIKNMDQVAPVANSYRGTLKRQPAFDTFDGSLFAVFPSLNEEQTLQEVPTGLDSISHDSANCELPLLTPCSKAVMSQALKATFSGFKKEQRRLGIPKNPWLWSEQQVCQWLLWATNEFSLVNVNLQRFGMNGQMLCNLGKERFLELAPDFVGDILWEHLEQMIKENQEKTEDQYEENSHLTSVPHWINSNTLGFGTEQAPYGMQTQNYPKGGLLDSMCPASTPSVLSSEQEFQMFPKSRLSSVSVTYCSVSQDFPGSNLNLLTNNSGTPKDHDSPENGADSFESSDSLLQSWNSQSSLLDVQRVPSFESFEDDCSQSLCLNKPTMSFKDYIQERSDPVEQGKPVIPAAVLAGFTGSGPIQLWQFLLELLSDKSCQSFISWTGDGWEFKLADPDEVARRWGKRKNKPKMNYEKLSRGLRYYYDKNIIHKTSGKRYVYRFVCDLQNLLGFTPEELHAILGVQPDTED
# In short: as §1
# SPDEF = molecular target: T11, SPDEF (Homo sapiens, UniProt O95238 1-335)
# T11 sequence: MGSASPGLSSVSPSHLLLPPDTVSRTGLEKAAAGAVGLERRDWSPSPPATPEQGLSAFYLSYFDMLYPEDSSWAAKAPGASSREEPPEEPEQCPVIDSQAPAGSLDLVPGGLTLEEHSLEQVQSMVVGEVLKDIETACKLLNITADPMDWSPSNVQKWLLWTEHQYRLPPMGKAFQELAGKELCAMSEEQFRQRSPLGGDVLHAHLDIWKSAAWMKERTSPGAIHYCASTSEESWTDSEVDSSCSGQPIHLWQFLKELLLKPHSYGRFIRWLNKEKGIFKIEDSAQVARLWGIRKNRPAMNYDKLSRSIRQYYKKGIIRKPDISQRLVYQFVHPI
# In short: as §1
# ETV3 = molecular target: T12, ETV3 (Homo sapiens, UniProt P41162-2 1-143)
# T12 sequence: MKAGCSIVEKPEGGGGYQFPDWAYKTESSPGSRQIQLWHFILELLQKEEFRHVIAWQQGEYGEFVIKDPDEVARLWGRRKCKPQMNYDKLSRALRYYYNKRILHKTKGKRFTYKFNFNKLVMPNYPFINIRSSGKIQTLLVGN
# In short: as §1
# ETV6 = ETV6 (Homo sapiens, UniProt P41212 1-452)
# In short: as §1
# Sequence of SPIB (Q01892 whole entry): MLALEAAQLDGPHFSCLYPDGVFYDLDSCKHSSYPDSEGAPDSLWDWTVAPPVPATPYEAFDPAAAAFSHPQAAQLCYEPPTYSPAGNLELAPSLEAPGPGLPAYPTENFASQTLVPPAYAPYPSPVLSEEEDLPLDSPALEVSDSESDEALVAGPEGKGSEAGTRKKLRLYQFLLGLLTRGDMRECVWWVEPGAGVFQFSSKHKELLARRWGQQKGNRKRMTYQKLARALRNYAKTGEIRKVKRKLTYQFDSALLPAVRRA
# Sequence of ELF4 (Q99607 whole entry): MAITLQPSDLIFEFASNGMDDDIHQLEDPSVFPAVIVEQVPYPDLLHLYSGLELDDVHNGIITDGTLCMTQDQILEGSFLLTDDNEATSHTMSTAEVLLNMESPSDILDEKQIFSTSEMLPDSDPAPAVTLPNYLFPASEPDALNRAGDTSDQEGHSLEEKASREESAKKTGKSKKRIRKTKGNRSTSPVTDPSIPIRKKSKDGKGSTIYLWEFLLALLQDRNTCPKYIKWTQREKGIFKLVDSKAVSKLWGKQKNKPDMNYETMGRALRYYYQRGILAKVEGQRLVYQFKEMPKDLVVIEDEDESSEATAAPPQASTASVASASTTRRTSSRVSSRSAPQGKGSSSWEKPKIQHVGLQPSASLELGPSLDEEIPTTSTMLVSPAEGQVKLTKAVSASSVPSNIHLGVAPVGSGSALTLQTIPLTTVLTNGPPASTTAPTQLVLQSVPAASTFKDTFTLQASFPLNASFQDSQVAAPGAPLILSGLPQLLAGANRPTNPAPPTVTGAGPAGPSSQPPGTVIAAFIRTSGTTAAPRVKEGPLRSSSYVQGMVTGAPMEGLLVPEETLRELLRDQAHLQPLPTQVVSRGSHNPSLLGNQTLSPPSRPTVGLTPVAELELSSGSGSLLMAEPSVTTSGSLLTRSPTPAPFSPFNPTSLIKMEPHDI
# Sequence of ELF1 (P32519 whole entry): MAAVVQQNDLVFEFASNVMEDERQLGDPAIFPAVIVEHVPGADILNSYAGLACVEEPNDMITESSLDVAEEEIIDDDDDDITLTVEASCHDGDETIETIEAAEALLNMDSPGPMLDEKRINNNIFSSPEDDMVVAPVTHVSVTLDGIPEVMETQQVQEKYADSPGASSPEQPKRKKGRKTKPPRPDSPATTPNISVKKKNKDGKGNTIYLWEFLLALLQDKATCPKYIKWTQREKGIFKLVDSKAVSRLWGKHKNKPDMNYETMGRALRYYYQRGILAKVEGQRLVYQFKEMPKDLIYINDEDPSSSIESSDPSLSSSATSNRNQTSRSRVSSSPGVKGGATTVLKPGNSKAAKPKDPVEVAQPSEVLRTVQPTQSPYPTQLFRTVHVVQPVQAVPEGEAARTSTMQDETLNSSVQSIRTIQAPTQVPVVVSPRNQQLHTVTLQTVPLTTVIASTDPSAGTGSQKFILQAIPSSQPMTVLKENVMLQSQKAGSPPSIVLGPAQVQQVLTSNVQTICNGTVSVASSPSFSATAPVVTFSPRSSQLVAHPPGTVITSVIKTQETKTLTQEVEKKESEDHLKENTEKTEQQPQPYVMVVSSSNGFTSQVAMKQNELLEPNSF
# Sequence of ETV1 (P50549 whole entry): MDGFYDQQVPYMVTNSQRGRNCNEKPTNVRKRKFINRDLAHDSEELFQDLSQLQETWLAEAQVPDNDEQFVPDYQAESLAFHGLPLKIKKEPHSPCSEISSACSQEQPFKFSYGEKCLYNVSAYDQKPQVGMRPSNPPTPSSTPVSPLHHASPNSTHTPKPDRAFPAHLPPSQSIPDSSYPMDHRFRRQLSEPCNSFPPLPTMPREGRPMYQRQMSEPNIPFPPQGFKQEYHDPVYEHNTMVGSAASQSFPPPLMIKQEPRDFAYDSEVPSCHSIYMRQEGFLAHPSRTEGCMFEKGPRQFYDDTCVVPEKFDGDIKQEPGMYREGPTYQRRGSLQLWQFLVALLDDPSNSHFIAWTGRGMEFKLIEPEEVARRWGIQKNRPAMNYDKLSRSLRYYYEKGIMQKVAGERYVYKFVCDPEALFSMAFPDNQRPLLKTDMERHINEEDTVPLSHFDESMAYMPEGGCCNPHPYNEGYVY
# Sequence of ETV6 (P41212 whole entry): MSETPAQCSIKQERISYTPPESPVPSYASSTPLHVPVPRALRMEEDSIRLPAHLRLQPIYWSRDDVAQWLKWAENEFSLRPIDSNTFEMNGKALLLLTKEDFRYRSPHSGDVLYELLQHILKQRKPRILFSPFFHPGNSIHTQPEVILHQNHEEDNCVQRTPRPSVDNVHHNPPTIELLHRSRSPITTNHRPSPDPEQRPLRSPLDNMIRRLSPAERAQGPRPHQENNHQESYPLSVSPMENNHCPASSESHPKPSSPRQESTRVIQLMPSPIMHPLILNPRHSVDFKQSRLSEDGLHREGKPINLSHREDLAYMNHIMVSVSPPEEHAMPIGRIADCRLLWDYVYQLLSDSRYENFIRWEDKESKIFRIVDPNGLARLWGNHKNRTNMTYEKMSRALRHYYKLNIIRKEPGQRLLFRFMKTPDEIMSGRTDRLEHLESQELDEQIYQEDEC
# Sequence of ETV5 (P41161 whole entry): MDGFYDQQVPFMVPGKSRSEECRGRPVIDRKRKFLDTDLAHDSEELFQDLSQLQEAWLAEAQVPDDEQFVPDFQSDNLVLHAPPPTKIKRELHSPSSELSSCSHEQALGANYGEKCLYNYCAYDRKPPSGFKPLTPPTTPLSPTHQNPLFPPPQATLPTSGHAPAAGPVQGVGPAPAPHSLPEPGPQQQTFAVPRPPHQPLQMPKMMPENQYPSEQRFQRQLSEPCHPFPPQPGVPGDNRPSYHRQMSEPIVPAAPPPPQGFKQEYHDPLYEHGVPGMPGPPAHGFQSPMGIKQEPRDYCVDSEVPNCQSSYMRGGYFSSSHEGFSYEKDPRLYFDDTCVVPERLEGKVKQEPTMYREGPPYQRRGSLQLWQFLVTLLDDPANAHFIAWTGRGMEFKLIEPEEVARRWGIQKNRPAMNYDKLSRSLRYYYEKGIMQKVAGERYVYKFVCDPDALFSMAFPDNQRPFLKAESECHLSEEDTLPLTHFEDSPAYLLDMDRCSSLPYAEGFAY
sequence,measurement,setting,value
ATGCCG,binding signal,FLI1,"1.12 fold enrichment (6-mer frequency, TF over GST control)"
same,binding signal,ELK1,"1.13 fold enrichment (6-mer frequency, TF over GST control)"
same,binding signal,GABPA,"1.09 fold enrichment (6-mer frequency, TF over GST control)"
same,binding signal,ERG,"1.12 fold enrichment (6-mer frequency, TF over GST control)"
same,binding signal,ELF1,"1.09 fold enrichment (6-mer frequency, TF over GST control)"
same,binding signal,EHF,"1.16 fold enrichment (6-mer frequency, TF over GST control)"
same,binding signal,SPI1,"1.13 fold enrichment (6-mer frequency, TF over GST control)"
same,binding signal,SPIB,"1.17 fold enrichment (6-mer frequency, TF over GST control)"
same,binding signal,ELK3,"1.07 fold enrichment (6-mer frequency, TF over GST control)"
same,binding signal,FEV,"1.16 fold enrichment (6-mer frequency, TF over GST control)"
same,binding signal,ETV5,"1.15 fold enrichment (6-mer frequency, TF over GST control)"
same,binding signal,SPIC,"1.17 fold enrichment (6-mer frequency, TF over GST control)"
same,binding signal,ELF4,"1.19 fold enrichment (6-mer frequency, TF over GST control)"
same,binding signal,ETV1,"1.11 fold enrichment (6-mer frequency, TF over GST control)"
same,binding signal,ERF,"1.01 fold enrichment (6-mer frequency, TF over GST control)"
same,binding signal,ETS2,"1.08 fold enrichment (6-mer frequency, TF over GST control)"
same,binding signal,SPDEF,"1.13 fold enrichment (6-mer frequency, TF over GST control)"
same,binding signal,ETV3,"1.24 fold enrichment (6-mer frequency, TF over GST control)"
same,binding signal,ETV6,"1.15 fold enrichment (6-mer frequency, TF over GST control)"
